Measured values published in PubChem BioAssay.
The source made the active and inactive calls.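 How the source made its calls, unless noted: active means GFP response above 150% of the DMSO level; inconclusive means fewer than 70 events counted for a yeast strain; inactive means the rest.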

Assays:
[1] = reduced mouse 2C T cell binding to pMHC/ICAM-1 vesicles – MLPCN validation set, flow cytometry, LFA-1/ICAM-1 modulator project, pilot screen (AID 2523;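 active means response below a set limit, under 55% cells CD8-positive and vesicle-bound, and CD8 cells' 90th-percentile brightness under 279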;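 on vesicle binding response: mean PE anti-B7-1 fluorescence of CD8+ cells relative to row control; 100% = QL9-loaded vesicles with DMSO vehicle in the same plate row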); conditions: 2C mouse CD8+ T cells, at 7 µM, stronger effect = lower value; double positive events: measured here: CD8+/vesicle+ event percentage
[2] = molecular target: Integrin beta-1 (Homo sapiens) + Integrin alpha-4 (Homo sapiens) (UniProt P13612+P05556); assay: alpha4beta1 integrin LIBS antibody binding reduction – U937 cells, HUTS-21 mAb, flow cytometry, validation set, VLA-4 allosteric modulator project, pilot screen (AID 2674;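 active means inhibition above 50%, about 3 SD of the validation set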;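 further: antibody binding induced by the VLA-4 ligand LDV present at three times its Kd; 0% = LDV ligand with antibody and no compound and 100% = antibody without LDV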); conditions: HUTS-21 LIBS mAb binding, at 6.7 µM, stronger effect = higher value, binding induced by LDV ligand
[3] = calorie-restriction mimetic ROS inhibitors, yeast – validation compound set, pilot screen (AID 2706;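 active means superoxide response below 65% of plate, a cut near 3 SD across the whole screen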;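 further: yeast exposed to compound for one week at 30 degrees C before staining; 100% = mean of all compound wells on the same plate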); conditions: S. cerevisiae aging, superoxide DHE fluorescence; at 10 µM, stronger effect = lower value
[4] = molecular target: Beta-adrenergic receptor kinase 1 (Homo sapiens) (UniProt P25098); assay: GRK2 binders displacing RNA aptamer, biochemical, validation, human GRK2, bead flow cytometry (AID 488806;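 active means aptamer binding inhibition above 30%, about 3 SD of noise from non-fluorescent compounds; inactive means inhibition at or below 30%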); conditions: bead-bound GRK2, FAM-aptamer displacement, at 10 µM, stronger effect = higher value
[5] = molecular target: Beta-2 adrenergic receptor (Homo sapiens) (UniProt P07550); assay: agonist-induced loss of surface beta2AR – cell-based, FAP fluorogen, flow cytometry, validation set, pilot screen (AID 504459;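 active means percent response above 42, roughly 3 SD of non-fluorescent test compounds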;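 further: agonist-driven loss of surface beta2AR via internalization measured by FAP dye flow cytometry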); conditions: Am2.2-beta2AR cells, at 10 µM, stronger effect = higher value
[6] = molecular target: AP-2 complex subunit beta (Homo sapiens) (UniProt P63010); assay: beta-arrestin/AP2 interaction blockers – biochemical, validation set, GST-AP2 beads, flow cytometry, pilot screen (AID 504541;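 active means inhibition above 54%, about 3 SD of non-fluorescent compounds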;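 further: AP2 carries R879A mutation and is captured from E. coli lysate; bead-bound FITC arrestin peptide fluorescence measuring arrestin peptide binding to AP2; 0% = DMSO wells and 100% = excess unlabeled arrestin peptide control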); conditions: FITC arrestin peptide, at 10 µM, stronger effect = higher value, AP2 beta2 appendage fragment, R879A mutant
[7] = cytosolic pH regulators acting via V-ATPase – S. cerevisiae, pHLuorin, HTS validation (AID 504600; in the data active means response above about 15%;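 further: plate controls were DMSO for no effect and reference compound for full effect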); conditions: V-ATPase proton transport, at 10 µM, stronger effect = higher value
[8] = test system: anti-desmoglein-3 scFv antibody binding to human DSG3; assay: blockers of pathogenic pemphigus antibody–desmoglein-3 binding – biochemical, validation compound set, bead-based, flow cytometry, pilot screen (AID 588368;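 active means binding below the plate cutoff, the plate median minus 3 SD, with a reading above zero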;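 further: signal is the median channel fluorescence of bead-bound GFP antibody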); conditions: Protein G beads, DSG3-Fc, scFv-GFP binding, at 10 µM, stronger effect = lower value
[9] = Nile Red efflux blockade in pump-expressing yeast – validation compound set, multiplex, phenotypic, pilot screen (AID 588506;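 active means efflux inhibition above 0.42, the validation set average plus 4 SD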;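 further: Nile Red retained in cells so higher fluorescence means more efflux inhibition; 0 = negative control wells and 1 = enniatin B 25 µM full block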); conditions: S. cerevisiae pump-expressing triplex, Nile Red efflux flow cytometry; at 10 µM; stronger effect = higher value; the pumps come from Candida albicans
[10] = molecular target: ATP-binding cassette sub-family B member 6 (Homo sapiens) (UniProt Q9NP58); assay: blockers of ABCB6-driven porphyrin uptake – K562-ABCB6 cells, flow cytometry, validation set, pilot screen (AID 588550;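 active means inhibition above the screen-wide mean plus 3 SD, about 51%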;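 further: 0% = DMSO wells and 100% = benzethonium chloride 70 µM positive control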); conditions: K562-ABCB6 porphyrin accumulation, 1 h, at 10 µM, stronger effect = higher value
[11] = AML differentiation inducers, ER-HoxA9 marrow cells – cell-based, GFP/MAC1 double positive, flow cytometry, validation set, primary screen (AID 588685;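 active means differentiation response of at least 50%, scaled between solvent and reference control, from cells with both markers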;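 further: compound exposure lasts four days before antibody staining and flow analysis; 0% = DMSO wells and 100% = 5 µM fulvestrant positive control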); conditions: stronger effect = higher value, normalized: vehicle 0, fulvestrant 100
[12] = hit retest on RPL19A-GFP reporter strain – cell-based, S. cerevisiae, flow cytometry, cherry picks, mother/daughter gates, confirmation (AID 2270;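 active means GFP response below 50% of the DMSO control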); conditions: 3 h, at 10 µM, stronger effect = lower value, 100 = same GFP as DMSO wells
[13] = yeast TOR pathway reporter LAP4-GFP change – cell-based, cherry picks, flow cytometry, mother/daughter gates, confirmation (AID 2271;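 active means GFP response above 150% of the DMSO control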;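 further: ratio of sample to DMSO plate mean so 100% equals DMSO level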); conditions: S. cerevisiae LAP4-GFP strain, 3 h, at 10 µM, stronger effect = higher value, 100 means same as DMSO control
[14] = TOR pathway reporter MEP2-GFP, retest of hits – S. cerevisiae, flow cytometry GFP, cherry picks, confirmation (AID 2272;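 active means GFP response above 150% of the DMSO control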;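 further: ratio of well signal to plate DMSO mean so 100% equals DMSO level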); conditions: S. cerevisiae MEP2-GFP strain, 3 h, at 10 µM, stronger effect = higher value
[15] = yeast AGP1-GFP fluorescence change, single-dose – cell-based, flow cytometry, S. cerevisiae, cherry picks, confirmation (AID 2273);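 further: median GFP channel fluorescence over the whole cell population gate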; conditions: S. cerevisiae AGP1-GFP strain, 3 h, at 10 µM
[16] = TOR pathway CIT2 reporter hit retest – S. cerevisiae, GFP fusion, cherry picks, mother/daughter gates, confirmation (AID 2274); conditions: S. cerevisiae CIT2-GFP strain, flow cytometry, 3 h, at 10 µM, stronger effect = higher value
[17] = measured here: daughter cell gate
[18] = measured here: mother cell gate

Chain of ATP-binding cassette sub-family B member 6 (Homo sapiens) (Q9NP58 whole entry, looked up): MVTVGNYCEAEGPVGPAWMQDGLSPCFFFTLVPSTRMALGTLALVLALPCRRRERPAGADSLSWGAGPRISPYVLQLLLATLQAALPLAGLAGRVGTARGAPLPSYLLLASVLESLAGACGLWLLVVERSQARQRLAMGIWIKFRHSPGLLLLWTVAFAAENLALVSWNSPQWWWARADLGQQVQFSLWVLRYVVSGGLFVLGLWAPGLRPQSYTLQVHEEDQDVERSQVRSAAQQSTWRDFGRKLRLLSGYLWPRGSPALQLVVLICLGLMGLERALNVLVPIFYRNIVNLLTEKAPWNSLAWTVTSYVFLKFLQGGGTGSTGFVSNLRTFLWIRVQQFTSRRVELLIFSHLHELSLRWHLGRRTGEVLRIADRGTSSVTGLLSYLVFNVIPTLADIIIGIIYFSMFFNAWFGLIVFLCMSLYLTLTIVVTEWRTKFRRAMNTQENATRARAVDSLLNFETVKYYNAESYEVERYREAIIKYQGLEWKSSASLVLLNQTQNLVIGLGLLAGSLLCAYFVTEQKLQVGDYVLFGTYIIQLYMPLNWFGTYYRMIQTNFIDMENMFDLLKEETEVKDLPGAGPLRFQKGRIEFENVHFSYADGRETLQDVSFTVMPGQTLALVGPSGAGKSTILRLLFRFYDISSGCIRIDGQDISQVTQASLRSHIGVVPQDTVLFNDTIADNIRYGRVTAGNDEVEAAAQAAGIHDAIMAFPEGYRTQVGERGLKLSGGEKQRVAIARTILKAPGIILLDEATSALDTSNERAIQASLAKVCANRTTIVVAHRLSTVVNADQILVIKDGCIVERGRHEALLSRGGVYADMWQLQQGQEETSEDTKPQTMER
Chain of Integrin beta-1 (Homo sapiens) + Integrin alpha-4 (Homo sapiens) (P05556 whole entry, looked up): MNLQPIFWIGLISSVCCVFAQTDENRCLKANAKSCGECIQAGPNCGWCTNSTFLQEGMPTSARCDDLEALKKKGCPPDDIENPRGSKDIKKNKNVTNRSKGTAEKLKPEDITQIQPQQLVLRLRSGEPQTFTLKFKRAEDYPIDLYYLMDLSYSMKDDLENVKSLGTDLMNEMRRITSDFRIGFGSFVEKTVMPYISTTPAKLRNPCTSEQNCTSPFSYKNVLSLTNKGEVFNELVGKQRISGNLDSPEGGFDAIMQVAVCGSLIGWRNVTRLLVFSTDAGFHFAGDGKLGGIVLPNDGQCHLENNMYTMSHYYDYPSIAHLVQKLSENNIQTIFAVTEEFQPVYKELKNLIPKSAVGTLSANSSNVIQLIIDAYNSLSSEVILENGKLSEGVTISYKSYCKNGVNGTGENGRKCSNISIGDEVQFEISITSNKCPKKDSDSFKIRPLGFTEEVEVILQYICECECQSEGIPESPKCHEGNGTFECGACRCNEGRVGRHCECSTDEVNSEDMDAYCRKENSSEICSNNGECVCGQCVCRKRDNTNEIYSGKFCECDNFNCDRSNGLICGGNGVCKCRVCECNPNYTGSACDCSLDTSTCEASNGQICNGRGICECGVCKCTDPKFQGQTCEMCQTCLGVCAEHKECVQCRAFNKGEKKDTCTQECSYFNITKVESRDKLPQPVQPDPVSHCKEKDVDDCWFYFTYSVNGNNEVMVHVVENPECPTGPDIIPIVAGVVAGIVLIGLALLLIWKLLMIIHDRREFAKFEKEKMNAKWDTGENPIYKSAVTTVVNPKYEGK
Chain of Integrin beta-1 (Homo sapiens) + Integrin alpha-4 (Homo sapiens) (P13612 whole entry, looked up): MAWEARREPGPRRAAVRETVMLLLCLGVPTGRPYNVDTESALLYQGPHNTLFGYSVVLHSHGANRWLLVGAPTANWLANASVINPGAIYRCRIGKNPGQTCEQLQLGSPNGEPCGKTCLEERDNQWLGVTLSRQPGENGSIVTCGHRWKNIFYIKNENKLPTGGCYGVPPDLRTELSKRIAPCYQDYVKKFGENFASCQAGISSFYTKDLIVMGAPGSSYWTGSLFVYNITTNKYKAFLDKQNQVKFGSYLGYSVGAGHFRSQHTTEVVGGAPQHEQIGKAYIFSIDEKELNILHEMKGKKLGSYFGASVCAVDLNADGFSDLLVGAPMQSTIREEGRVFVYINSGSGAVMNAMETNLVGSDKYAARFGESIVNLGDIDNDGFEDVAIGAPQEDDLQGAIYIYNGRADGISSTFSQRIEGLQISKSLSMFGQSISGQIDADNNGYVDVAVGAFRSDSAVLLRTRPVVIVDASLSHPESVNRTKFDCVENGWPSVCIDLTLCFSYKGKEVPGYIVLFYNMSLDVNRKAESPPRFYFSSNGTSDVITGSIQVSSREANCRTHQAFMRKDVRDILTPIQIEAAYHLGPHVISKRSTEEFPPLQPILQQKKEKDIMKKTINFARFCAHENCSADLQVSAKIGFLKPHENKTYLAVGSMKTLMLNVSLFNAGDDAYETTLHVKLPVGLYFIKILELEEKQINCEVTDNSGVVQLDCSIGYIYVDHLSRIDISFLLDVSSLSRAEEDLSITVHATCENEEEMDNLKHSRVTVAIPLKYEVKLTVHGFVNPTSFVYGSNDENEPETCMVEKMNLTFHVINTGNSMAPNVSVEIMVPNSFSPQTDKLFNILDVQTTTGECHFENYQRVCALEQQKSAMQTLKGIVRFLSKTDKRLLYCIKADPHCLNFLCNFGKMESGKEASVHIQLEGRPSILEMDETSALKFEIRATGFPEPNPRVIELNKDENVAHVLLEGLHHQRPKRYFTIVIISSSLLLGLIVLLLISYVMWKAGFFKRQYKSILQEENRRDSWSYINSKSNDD
Chain of Beta-2 adrenergic receptor (Homo sapiens) (P07550 whole entry, looked up): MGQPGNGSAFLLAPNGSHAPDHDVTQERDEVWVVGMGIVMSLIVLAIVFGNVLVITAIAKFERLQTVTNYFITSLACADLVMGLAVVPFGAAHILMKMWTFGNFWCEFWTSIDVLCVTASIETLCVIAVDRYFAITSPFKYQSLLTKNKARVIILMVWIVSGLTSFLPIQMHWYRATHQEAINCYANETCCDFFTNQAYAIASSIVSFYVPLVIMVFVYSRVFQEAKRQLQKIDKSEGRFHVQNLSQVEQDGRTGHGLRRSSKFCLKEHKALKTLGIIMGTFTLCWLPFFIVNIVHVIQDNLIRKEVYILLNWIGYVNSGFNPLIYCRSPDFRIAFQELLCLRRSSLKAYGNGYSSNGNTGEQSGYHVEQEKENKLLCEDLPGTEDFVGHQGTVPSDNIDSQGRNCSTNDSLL
Chain of AP-2 complex subunit beta (Homo sapiens) (P63010 whole entry, looked up, the tested form may be a part, one chain of several): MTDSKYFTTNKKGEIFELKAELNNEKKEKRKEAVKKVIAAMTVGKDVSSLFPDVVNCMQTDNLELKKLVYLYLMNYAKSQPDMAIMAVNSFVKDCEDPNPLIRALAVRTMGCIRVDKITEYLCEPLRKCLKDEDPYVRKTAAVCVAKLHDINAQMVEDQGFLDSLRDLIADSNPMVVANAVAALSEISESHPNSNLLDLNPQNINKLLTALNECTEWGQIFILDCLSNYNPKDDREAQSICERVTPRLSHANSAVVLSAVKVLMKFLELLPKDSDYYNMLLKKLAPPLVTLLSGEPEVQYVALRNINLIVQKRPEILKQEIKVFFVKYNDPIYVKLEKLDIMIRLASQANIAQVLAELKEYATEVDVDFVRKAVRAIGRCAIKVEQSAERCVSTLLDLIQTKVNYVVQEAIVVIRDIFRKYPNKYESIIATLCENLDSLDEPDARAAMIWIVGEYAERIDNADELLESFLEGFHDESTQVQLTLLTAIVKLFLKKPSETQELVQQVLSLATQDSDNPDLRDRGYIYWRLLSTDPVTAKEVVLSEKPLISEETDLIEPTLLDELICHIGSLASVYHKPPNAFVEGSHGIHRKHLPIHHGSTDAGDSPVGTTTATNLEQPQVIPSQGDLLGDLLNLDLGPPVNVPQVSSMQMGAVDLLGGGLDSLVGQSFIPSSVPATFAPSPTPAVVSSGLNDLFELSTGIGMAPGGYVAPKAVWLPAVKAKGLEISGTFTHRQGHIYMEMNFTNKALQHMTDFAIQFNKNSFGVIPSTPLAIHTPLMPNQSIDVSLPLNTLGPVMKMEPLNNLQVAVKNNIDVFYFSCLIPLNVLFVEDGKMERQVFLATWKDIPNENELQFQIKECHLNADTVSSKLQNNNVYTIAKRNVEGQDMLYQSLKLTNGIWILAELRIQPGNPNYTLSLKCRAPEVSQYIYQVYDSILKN
Chain of Beta-adrenergic receptor kinase 1 (Homo sapiens) (P25098 whole entry, looked up): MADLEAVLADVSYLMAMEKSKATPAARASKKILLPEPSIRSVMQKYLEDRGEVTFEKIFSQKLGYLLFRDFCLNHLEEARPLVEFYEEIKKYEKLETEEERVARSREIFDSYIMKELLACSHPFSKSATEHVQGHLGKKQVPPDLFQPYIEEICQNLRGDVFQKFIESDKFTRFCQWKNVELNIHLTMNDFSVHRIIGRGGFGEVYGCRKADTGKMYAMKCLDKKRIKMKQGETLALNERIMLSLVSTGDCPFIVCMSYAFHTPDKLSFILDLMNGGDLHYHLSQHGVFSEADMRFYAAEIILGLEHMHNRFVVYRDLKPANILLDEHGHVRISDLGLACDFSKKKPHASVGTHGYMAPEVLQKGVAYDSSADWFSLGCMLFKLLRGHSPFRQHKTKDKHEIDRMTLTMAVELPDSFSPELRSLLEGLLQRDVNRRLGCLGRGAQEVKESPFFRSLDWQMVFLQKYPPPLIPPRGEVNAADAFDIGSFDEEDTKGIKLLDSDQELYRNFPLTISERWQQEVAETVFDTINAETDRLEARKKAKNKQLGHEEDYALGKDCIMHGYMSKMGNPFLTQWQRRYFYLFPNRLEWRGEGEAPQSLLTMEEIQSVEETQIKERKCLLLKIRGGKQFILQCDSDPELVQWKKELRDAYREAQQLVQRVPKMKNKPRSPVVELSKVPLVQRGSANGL

| SMILES | double positive events [1] [%] | vesicle binding response [1] | inhibition [2] | superoxide response (% of plate) [3] | aptamer binding inhibition [4] | response [5] | inhibition [6] | response [7] | binding (% of control) [8] | efflux inhibition (fraction of control) [9] | inhibition [10] | differentiation response [11] | GFP response vs DMSO [12] | GFP response relative to DMSO [13] | GFP response vs DMSO [14] | GFP response, % of DMSO [15] | GFP response, % of DMSO [16] | GFP response, % of DMSO [16, 17] [%] | GFP response, % of DMSO [16, 18] [%] |
| --- | --- | --- | --- | --- | --- | --- | --- | --- | --- | --- | --- | --- | --- | --- | --- | --- | --- | --- | --- |
| O=C(NCCc1nc2ccccc2[nH]1)c1cccc(Br)c1 | 72.8 | 224% (inactive) | 11.9% (inactive) | 92.6% (inactive) | 4% (inactive) | -6.54% (inactive) | -1.76% (inactive) | 3.78% (inactive) | 97.8% (inactive) | -0.1 (inactive) | 5% (inactive) | 0.8% (inactive) |  |  |  |  |  |  |  |
| COCc1cc(=O)[nH]c(Nc2nc3ccccc3o2)n1 | 62.6 | 117% (inactive) | -7.93% (inactive) | 86.3% (inactive) | 3% (inactive) | -16.5% (inactive) | -0.3% (inactive) | 6.3% (inactive) | 108% (inactive) | 0 (inactive) | 4% (inactive) | 6.83% (inactive) |  |  |  |  |  |  |  |
| COc1ccc(C(=O)/C=C2/c3ccccc3CC(C)(C)N2C)cc1 | 59.8 | 124% (inactive) | 2.93% (inactive) | 99% (inactive) | 3% (inactive) | 23.7% (inactive) | -8.96% (inactive) | -3.68% (inactive) | 98.3% (inactive) | -0.25 (inactive) | 7% (inactive) | -7.5% (inactive) |  |  |  |  |  |  |  |
| C[C@H]1O[C@H]1P(=O)(O)O | 66.2 | 197% (inactive) | 15.1% (inactive) | 95.9% (inactive) | 5% (inactive) | -11.7% (inactive) | 6.72% (inactive) | 17.1% (active) | 103% (inactive) | -0.09 (inactive) | 9% (inactive) | 12.8% (inactive) |  |  |  |  |  |  |  |
| COc1ccc(S(=O)(=O)NC(Cc2cnc[nH]2)C(=O)O)cc1 (centres undefined) | 49.4 | 8.1% (active) | 9.13% (inactive) | 100% (inactive) | 1% (inactive) | -7.36% (inactive) | -1% (inactive) | 1.95% (inactive) | 99.1% (inactive) | -0.35 (inactive) | -19% (inactive) | -20% (inactive) |  |  |  |  |  |  |  |
| CCC(=O)OCCNc1cc(Sc2nc3ccccc3s2)c2nonc2c1[N+](=O)[O-] |  |  |  |  |  |  |  |  |  |  |  |  | 90.5% (inactive) | 254% (active) | 97.8% (inactive) | 124% (inactive) | 80.8% (inactive) |  |  |
| CCCCNC(=O)c1cc2c(=O)n3cccc(C)c3nc2n(Cc2ccncc2)c1=N |  |  |  |  |  |  |  |  |  |  |  |  | 97.2% (inactive) | 96.5% (inactive) | 102% (inactive) | 102% (inactive) | 104% (inactive) | 96.4 | 95.6 |
| CC(=O)C1=C(NC(=O)c2ccc(C(F)(F)F)cc2)C[C@@H]2[C@H]1C2(C)C | 60 | 129% (inactive) | -3.77% (inactive) | 99% (inactive) | 3% (inactive) | 0.35% (inactive) | 6.52% (inactive) | -6.14% (inactive) | 101% (inactive) | 0.28 (inactive) | -1% (inactive) | -17.7% (inactive) |  |  |  |  |  |  |  |
| CC(C)(C)C(=O)NC(=S)NNC(=O)c1sc2ccccc2c1Cl |  |  |  |  |  |  |  |  |  |  |  |  | 116% (inactive) | 242% (active) | 122% (inactive) | 137% (inactive) | 106% (inactive) | 90.5 | 91.5 |
| Cc1ccc2c(c1)C1CN(C)CCC1N2C(=O)c1ccc(Cl)c(S(=O)(=O)N2CCOCC2)c1 (centres undefined) |  |  |  |  |  |  |  |  |  |  |  |  | 102% (inactive) | 107% (inactive) | 102% (inactive) | 102% (inactive) | 112% (inactive) |  |  |
| Cc1nc2ccc(Br)cn2c1NC(C)(C)C |  |  |  |  |  |  |  |  |  |  |  |  | 98.4% (inactive) | 96.2% (inactive) | 100% (inactive) | 97.6% (inactive) | 102% (inactive) |  |  |
| CC(C)c1ccc2[nH]c3c(c2c1)CCCC3=O | 59.4 | 113% (inactive) | 4.27% (inactive) | 97.7% (inactive) | 2% (inactive) | 11.3% (inactive) | 0.1% (inactive) | 1.31% (inactive) | 102% (inactive) | 0.04 (inactive) | 27% (inactive) | -1.65% (inactive) |  |  |  |  |  |  |  |
| N/C(=N\OC(=O)c1ccc(Cl)cc1Cl)c1ccccc1 |  |  |  |  |  |  |  |  |  |  |  |  | 98.4% (inactive) | 155% (active) | 106% (inactive) | 80.1% (inactive) | 151% (active) |  |  |
| Fc1cccc(Cc2noc(CN3CCN(c4cnccn4)CC3)n2)c1 | 56.6 | 45.8% (inactive) | -3.57% (inactive) | 108% (inactive) | -1% (inactive) | -4.45% (inactive) | 56.4% (active) | -3.37% (inactive) | 97.4% (inactive) | 0.11 (inactive) | 0% (inactive) | 41.3% (inactive) |  |  |  |  |  |  |  |
| C=CCc1ccc(OCC(O)COc2ccc(CC=C)cc2OC)c(OC)c1 | 58.6 | 140% (inactive) | 7.76% (inactive) | 104% (inactive) | -1% (inactive) | 7.14% (inactive) | 3.97% (inactive) | 2.47% (inactive) | 104% (inactive) | 0.4 (inactive) | 4% (inactive) | 50.4% (active) |  |  |  |  |  |  |  |
| O=C(c1cc2cc(Br)ccc2o1)N1CCCCC1 | 63.8 | 320% (inactive) | 10.5% (inactive) | 86.2% (inactive) | -4% (inactive) | -13.7% (inactive) | -1.81% (inactive) | -0.39% (inactive) | 73.3% (active) | 0.05 (inactive) | 6% (inactive) | 4% (inactive) |  |  |  |  |  |  |  |
